Reference: PubChem BioAssay AID1745850 (National Center for Advancing Translational Sciences (NCATS), 2022)
Among all 2,100 compounds or so, about 260 (12%) were called active. Roughly 58% stayed inconclusive and do not appear here. Calls come from the whole dose curve; as a rule, active = well fitted cell-killing curve with a large enough effect; inconclusive = small, poorly fitted or top-dose-only effect, or effect the other way; inactive = flat fitted curve, though single readings scatter. Some of the results follow. Where a call stands in place of a potency, no number is given.
Potency is the fitted concentration of half-maximal effect.

Assay: Viability Counterscreen for Confirmatory qHTS for Inhibitors of ATXN expression; note: nearly all actives have a fitted effect of over 50% in size
Conditions: HEK-293 ATXN2-luc cells viability, CellTiter-Fluor, 24 h
Procedure, shortened: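 Luminescence read-out (SteadyGlo, 5 min) followed a 30 min Gly-Phe-AFC (25 uM final) viability fluorescence read. ATXN2-luciferase reporter cells were exposed 24 h to a dilution series. Medium-only wells served as the 100% inhibition reference.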
In the case of `COc1cc(C=CC(=O)c2cc(OC)c(OC)c(OC)c2)cc(OC)c1OC`, the Potency is reported as 17.8 µM (active).
With `COC(=O)c1ccc(/C=C2/SC(=S)N(CCCC(=O)Nc3ccccn3)C2=O)cc1` the Potency was 28.2 µM (active).
For `O=C(N/N=C(\Cc1ncc[nH]1)c1ccccc1)c1cccnc1`, the Potency was “inactive”.
In the case of `O=C(N/N=C/c1cc([N+](=O)[O-])ccc1O)c1ccc(COc2ccc3c(c2)CCC3)o1`, the Potency is reported as 11.2 µM (active).
With `CCOC(=O)C(CC)(CC)C(=O)/C=C/c1ccc(OC)cc1` the Potency was “inactive”.
With `O=C(Nc1cccc2ccccc12)OC1C=CS(=O)(=O)C1` (stereo not given) the Potency was “inactive”.
In the case of `N#Cc1nc(COc2ccc(-c3ccccc3)cc2)oc1NCc1cccnc1`, the Potency is reported as “inactive”.
In the case of `N#Cc1ccccc1NC(=O)C1SC(=Nc2ccccc2)C(C(=O)Nc2ccc(Cl)cc2)=C1N` (stereo not given), the Potency is reported as “inactive”.
For `CC1CCCN(c2ncnc3c2cnn3-c2ccc(Cl)cc2)C1` (stereo not given), the Potency was “inactive”.
With `COc1cccc(NC(=O)/C=C/c2ccc(S(=O)(=O)N3CCOCC3)cc2)c1` the Potency was “inactive”.
For `CC1CCN(C(=O)c2cc3nc(-c4ccccc4)cc(-c4ccccc4)n3n2)CC1`, the Potency was “inactive”.
In the case of `Nc1nc(NCCCN2CCOCC2)nc(Nc2cccc(Cl)c2)c1[N+](=O)[O-]`, the Potency is reported as “inactive”.
For `O=c1ccc2ccccc2c2ccccc12`, the Potency was 17.8 µM (active).
In the case of `CN(C)c1ccc(C(=O)N/N=C/c2cc(Br)cc(Br)c2O)cc1`, the Potency is reported as “inactive”.
In the case of `Cc1cc(C)nc(/N=C(\N)Nc2ccc(C(C)C)cc2)n1`, the Potency is reported as “inactive”.
With `CC1=NN(c2nc3ccccc3[nH]2)C(=O)C1Cc1ccccc1` (stereo not given) the Potency was 8.91 µM (active).
In the case of `Cc1cc(C)c2c(CC(=O)Nc3ccc(Cl)cn3)coc2c1`, the Potency is reported as “inactive”.
For `O=C(Nc1cccc(C(F)(F)F)c1)Oc1ccc(Cl)c2cccnc12`, the Potency was “inactive”.
For `COC(=O)c1ccc(N2CCOCC2)c(NC(=O)Nc2cccc(OC)c2)c1`, the Potency was “inactive”.
For `O=C(CCc1ccccc1)N/N=C/c1cc(Br)ccc1O`, the Potency was “inactive”.
For `Cc1ccc(-c2ccc(/C=N/c3ncn[nH]3)o2)cc1Cl`, the Potency was “inactive”.
In the case of `O=C(N/N=C/c1ccccc1O)/C(=C/c1ccccc1)CCO`, the Potency is reported as “inactive”.
For `COC(=O)C1=C(C)N(Cc2ccccc2)C(=NCCc2cccnc2)N[C@H]1c1ccc(Br)cc1`, the Potency was 22.4 µM (active).
For `CCn1ccnc1CN1CCCC(C(=O)c2ccc3cc(OC)ccc3c2)C1` (stereo not given), the Potency was “inactive”.
With `COc1cc(-c2ccc3sc(-c4ccsc4)c(C#CCO)c3c2)cc(OC)c1OC` the Potency was 22.4 µM (active).
With `N#Cc1c(Oc2ccc3ccccc3c2)sc(C(=O)c2ccccc2)c1N` the Potency was “inactive”.
In the case of `CCC(C)n1cnc2c(c1=O)c1nc3ccccc3nc1n2-c1ccc2c(c1)OCCO2` (stereo not given), the Potency is reported as “inactive”.
For `Cc1ccc2[nH]c(O)c(N=NC(=O)C3CC3c3ccccc3)c2c1Br` (stereo not given), the Potency was “inactive”.
With `CCN(CC)S(=O)(=O)c1ccc(N/N=C/c2cc(OC)ccc2O)nc1` the Potency was “inactive”.
For `CC(=O)Nc1ccc(CNc2nc3cc(-c4ccccc4C)sc3c(=O)n2C)cc1`, the Potency was “inactive”.
In the case of `COc1cccc(/C=N/Nc2ncnc3c2ncn3Cc2ccccc2)c1O`, the Potency is reported as “inactive”.
For `COC(=O)[C@H]1C[C@H](OC(=O)NC2CC2)[C@@]2(O)CN(S(=O)(=O)c3ccc(C)cc3)CC2[C@H]1C(=O)OC` (stereo not given in full), the Potency was “inactive”.
With `COc1ccc(OC)c(C(=O)/C=C/c2ccccc2C(F)(F)F)c1` the Potency was “inactive”.
For `COc1cc(C#Cc2c(-c3cncn3C)n(C)c3ccc(-c4cnc(OC)nc4)cc23)cc(OC)c1`, the Potency was “inactive”.
With `CCc1ccc(N(CC)C(=O)c2ccc3c(Cl)c4c(nc3c2)CCC4)cc1` the Potency was “inactive”.
With `CC1CC2(C)Oc3ccccc3CC2C(C)C1CNCCCN(C)C` (stereo not given) the Potency was 25.1 µM (active).
In the case of `Fc1ccc2[nH]c3c(N4CCSCC4)ncnc3c2c1`, the Potency is reported as 25.1 µM (active).
For `CCCOc1ccc(C(=O)NC(=S)NNC(=O)c2c(-c3ccccc3)noc2C)cc1`, the Potency was “inactive”.
In the case of `COC(=O)c1sc(NC(=O)c2ccc(OC)cc2OC)nc1C`, the Potency is reported as “inactive”.
For `O=C(c1cccc(Cl)c1)c1nn(-c2ccccc2)c(=O)cc1C(F)(F)F`, the Potency was 35.5 µM (active).
In the case of `Cc1cccn2c(=O)c3cc(C(=O)NCCc4ccccc4)c(=N)n(CCCn4ccnc4)c3nc12`, the Potency is reported as “inactive”.
With `NNC(=O)c1sc2cc(C(F)(F)F)cnc2c1-c1cccs1` the Potency was “inactive”.
For `CCOc1cc(/C=C2\SC(=N)N(c3nccs3)C2=O)ccc1OCCN1CCOCC1`, the Potency was 25.1 µM (active).
With `O=C(CN1C(=O)c2ccccc2S1(=O)=O)Nc1ncc(Cl)cc1Cl` the Potency was “inactive”.
For `O=c1c2c(nc3c(-c4cccc(Br)c4)c[nH]n13)CCCC2`, the Potency was 12.6 µM (active).
With `NC1=NC[C@H](Cc2ccccc2)N1CCCCC1CCCCC1` the Potency was “inactive”.
For `COc1c(C)cccc1C(=O)Nc1ccc(N2CCN(C(=O)c3ccccc3C)CC2)cc1`, the Potency was 25.1 µM (active).
For `COc1ccc(C(NC(C)=O)c2cc(Cl)c3cccnc3c2O)cc1` (stereo not given), the Potency was 8.91 µM (active).
With `CCn1cc(C(=O)NCc2cccc(F)c2)c(=O)c2cc(F)c(N3CCN(C(=O)c4ccco4)CC3)cc21` the Potency was 22.4 µM (active).
In the case of `Oc1c(C(c2ccccn2)N2CCC(Cc3ccccc3)CC2)cc(Cl)c2cccnc12` (stereo not given), the Potency is reported as 25.1 µM (active).
With `CCn1c2ccccc2c2cc(/C=N/n3cnnc3)ccc21` the Potency was “inactive”.
In the case of `OC1(c2ccc(Cl)cc2)CCN(Cc2c[nH]c3ccccc23)CC1`, the Potency is reported as “inactive”.
With `CC(=O)c1cccc(-c2ccnc3c2CC(C(=O)Nc2ccc(F)c(Cl)c2)O3)c1` (stereo not given) the Potency was “inactive”.
For `O=C(NCC(=O)N1CC(O)CC1C(=O)N1CCCC1C(=O)OCc1ccccc1)OCc1ccccc1` (stereo not given), the Potency was “inactive”.
In the case of `Cc1ccc(C)c(OCCCC(=O)Nc2nccs2)c1`, the Potency is reported as “inactive”.
With `CCOC(=O)Oc1c(OC)cc(C(=O)O[C@@H]2C[C@@H]3CN4CCc5c([nH]c6cc(OC)ccc56)[C@H]4C[C@@H]3[C@H](C(=O)OC)[C@H]2OC)cc1OC` the Potency was “inactive”.
With `O=C(COc1ccc(F)cc1)N/N=C/c1cccc2cccnc12` the Potency was “inactive”.
For `COc1ccccc1OCCN1CSC(=S)N(C)C1`, the Potency was 20 µM (active).
In the case of `O=C1C=C(NCCc2cc(Br)c(O)c(Br)c2)C(=O)c2ncccc21`, the Potency is reported as 10 µM (active).
With `COc1ccc(CC(N)c2csc(NC(=O)c3ccccc3OC)n2)cc1` (stereo not given) the Potency was “inactive”.
In the case of `COc1cc(/C=C2\COC/C(=C\c3cc(OC)c(OC)c(OC)c3)C2=O)cc(OC)c1OC`, the Potency is reported as 1.78 µM (active).
With `CCC(=O)NC(c1ccc(C)cc1)c1cc([N+](=O)[O-])c2cccnc2c1O` (stereo not given) the Potency was 22.4 µM (active).
In the case of `CC1(C)COCN1S(=O)(=O)c1ccc(C(=O)Nc2nnc(-c3ccc(Cl)s3)o2)cc1`, the Potency is reported as “inactive”.
In the case of `NC(Cc1ccc(Cl)cc1)c1csc(Nc2nccc(C(F)(F)F)n2)n1` (stereo not given), the Potency is reported as 28.2 µM (active).
With `Cc1cc(OCCCCCn2ccnc2)cc(C)c1Cl` the Potency was “inactive”.
With `CC(C)Nc1nc(-c2ccccn2)nc(-c2ccccc2)c1C#N` the Potency was “inactive”.
With `Cn1c(S(=O)(=O)c2ccc([N+](=O)[O-])cc2)nc(Br)c1Br` the Potency was “inactive”.
In the case of `COc1ccc(C(=O)/C=C/c2ccc(OC3CSC3)cc2)cc1OC`, the Potency is reported as “inactive”.
With `CC(C)Nc1nc(NC(C)C)nc(N(C#N)CCOc2ccc(Cl)cc2Cl)n1` the Potency was “inactive”.
For `C/C(=N\NC(=O)C(C)n1nc(C)c([N+](=O)[O-])c1C)c1ccccc1O` (stereo not given), the Potency was “inactive”.
In the case of `CCN1CCS/C1=C\C=C\C1=[N+](CC)CCS1`, the Potency is reported as 25.1 µM (active).
In the case of `CCCC(=O)Nc1c(C(=O)OCC)[nH]c2ccccc12`, the Potency is reported as “inactive”.
With `O=[N+]([O-])c1ccc(O)c(/C=N\N=C2c3ccccc3-c3ccccc32)c1` the Potency was 12.6 µM (active).
For `O=C(C1CCC(CNS(=O)(=O)c2cccs2)CC1)N1CCN(c2ccc(F)cc2)CC1` (stereo not given), the Potency was “inactive”.
In the case of `O=C(/C=C/c1ccc(Cl)cc1)Nc1ccc(CN2CCOCC2)cc1`, the Potency is reported as “inactive”.
In the case of `Cc1ccc(CN2CC(C(=O)Nc3ncc(C)s3)CC2=O)cc1` (stereo not given), the Potency is reported as “inactive”.
With `COC(=O)C1=C(C)N(c2ccc(Cl)c(Cl)c2)C(=O)C1` the Potency was “inactive”.
With `O=C(NNC1=Nc2ccccc2SC1)c1ccc(Cl)cc1` the Potency was “inactive”.
For `c1ccc(Cn2c(-c3ccccc3)c[n+]3c2SCCC3)cc1`, the Potency was “inactive”.
For `CC(=O)c1ccc(N2CCN(CC(O)COC(c3ccccc3)c3ccccc3)CC2)cc1` (stereo not given), the Potency was “inactive”.
With `OCCN1CCN(C(=S)c2ccc(-c3ccccc3)cc2)CC1` the Potency was “inactive”.
For `CCOC(=O)C(C(C)=O)c1c(Br)c(O)c(O)c2c(C(=O)c3ccc(C)cc3)coc12` (stereo not given), the Potency was 15.8 µM (active).
In the case of `CCC(C)(C)c1ccc(OCCCC[n+]2ccccc2)c(C(C)(C)CC)c1`, the Potency is reported as “inactive”.
In the case of `Cn1c(-[n+]2c(-c3ccccc3)cc(-c3ccccc3)cc2-c2ccccc2)nc2c([N+](=O)[O-])cccc21`, the Potency is reported as “inactive”.
In the case of `C/C(=N\NC(=O)c1ccc(CN2CCc3ccccc3C2)cc1)c1ccccc1O`, the Potency is reported as “inactive”.
For `O=C(Nc1ccc(Cl)c(Cl)c1)c1cccc(S(=O)(=O)NCc2cccnc2)c1`, the Potency was 3.16 µM (active).
For `O=C(Nc1nc(-c2ccc(F)c(F)c2)cs1)Nc1ccc(F)cc1F`, the Potency was 2.82 µM (active).
In the case of `COc1ccc(CC(N)c2csc(Nc3ccc(C(=O)c4ccccc4)cc3)n2)cc1` (stereo not given), the Potency is reported as “inactive”.
With `C(=N\NC(=Nc1ccccc1)c1ccccn1)/c1ccccn1` the Potency was “inactive”.
In the case of `Cc1ccc(NC(=O)c2cnc(N3CCN(c4ccccn4)CC3)c3ccccc23)c(Br)c1`, the Potency is reported as 14.1 µM (active).
For `CC(C)C(=O)NC(c1ccccc1)c1cc([N+](=O)[O-])c2cccnc2c1O` (stereo not given), the Potency was 22.4 µM (active).
With `Cc1cc(N/N=C/c2ccccc2[N+](=O)[O-])nc(-n2nc(C)cc2C)n1` the Potency was 12.6 µM (active).
For `O=C(c1ccco1)N(CCCN1CCOCC1)c1nc(-c2ccc(Cl)cc2)cs1`, the Potency was “inactive”.
For `CC1(C)Cc2c(sc(NC(=O)c3ccc(C(=O)c4ccccc4)cc3)c2C(N)=O)C(C)(C)N1`, the Potency was 28.2 µM (active).
In the case of `Cc1ccc(Cc2cnc(NC(=O)/C(C#N)=C/c3ccc(-c4cccc([N+](=O)[O-])c4)o3)s2)cc1`, the Potency is reported as 22.4 µM (active).
In the case of `CC1CCCCC1NC(=O)/C(C#N)=C/C=C/c1ccccc1[N+](=O)[O-]` (stereo not given), the Potency is reported as 2.82 µM (active).
With `CCOC(=O)N1CCN(c2ccnc3cc(Cl)ccc23)CC1` the Potency was “inactive”.
In the case of `Cc1cc(Cl)c(C(=O)Nc2cccc(C(F)(F)F)c2)c(C)n1`, the Potency is reported as “inactive”.
For `CCOc1ccc(S(=O)(=O)NCCC(=O)N2CC=C(c3ccccc3)CC2)cc1`, the Potency was “inactive”.
For `COc1cccc(/C=N/NC(=O)c2cc3c(OC)cccc3[nH]2)c1O`, the Potency was “inactive”.
